The text below walks through data of PubChem BioAssay AID1851 (National Center for Advancing Translational Sciences (NCATS), 2009).

Molecules are shown by their SMILES. “And” between values parts separate entries of the source, which are not always exact repeats. Equal values may be shown once. Screen size: about 16,000 compounds; about 4,000 (25%) were called active. About 26% were inconclusive and are not listed. Calls come from the whole dose curve; as a rule, active = well fitted curve in the direction sought with a large enough effect; inconclusive = small, poorly fitted or top-dose-only effect, or effect the other way; inactive = no such curve, though single readings can be large or run the other way. Not all results are given here. Some structures have more than one record in an assay (separate samples or runs), and their calls can disagree. Square brackets hold non-standard residues; d marks the D form. Peptide text beside a SMILES is read from it.
% is set by controls: 0 for no effect and ±100 for the full control effect.

The target in the test is Cytochrome P450 2C9 (Homo sapiens) (UniProt P11712). Nature of the test: Cytochrome panel assay with activity outcomes. As to conditions: recombinant CYP, pro-luciferin dealkylation, luminescence, p450-cyp2c9; series mostly up to 57.1 µM.
Chain of Cytochrome P450 2C9 (Homo sapiens) (P11712 whole entry, looked up): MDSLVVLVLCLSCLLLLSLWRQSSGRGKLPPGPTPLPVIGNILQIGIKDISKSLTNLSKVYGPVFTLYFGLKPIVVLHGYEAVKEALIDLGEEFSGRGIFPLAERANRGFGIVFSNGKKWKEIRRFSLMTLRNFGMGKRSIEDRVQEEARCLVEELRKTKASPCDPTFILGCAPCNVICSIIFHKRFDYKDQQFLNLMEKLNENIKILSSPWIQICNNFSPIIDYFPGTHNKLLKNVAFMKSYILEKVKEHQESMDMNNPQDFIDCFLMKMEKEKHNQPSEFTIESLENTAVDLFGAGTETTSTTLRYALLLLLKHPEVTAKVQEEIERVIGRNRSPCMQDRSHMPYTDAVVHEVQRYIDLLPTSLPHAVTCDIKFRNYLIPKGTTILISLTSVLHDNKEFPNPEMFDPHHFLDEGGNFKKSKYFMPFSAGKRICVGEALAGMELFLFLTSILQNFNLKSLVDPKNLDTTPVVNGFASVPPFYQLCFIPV
In general, AC50 refers to the midpoint of the concentration-response curve, whichever way the signal moves. Turning to `COc1ccc2[nH]c(=O)c(CN(CCO)C(=O)c3cccs3)cc2c1`, the AC50 result was “inactive”.

With `CCOC(=O)c1sc(NC(=O)CSc2nc(C)cc(C)c2C#N)c(C#N)c1C`, the AC50 is 1 µM (active).

For `O=c1c(-c2ccccc2)nc2cnc(N3CCOCC3)nc2n1C1CC1`, the AC50 was 10 µM (active). Take `C[C@H]1[C@H](C)OC(=O)C[C@H](O)C[C@H](O)C[C@H](O)CC[C@H](O)[C@H](O)CC(=O)C[C@H](O)[C@H](C(=O)O)[C@H](O)C[C@H](O[C@@H]2O[C@@H](C)[C@H](O)[C@@H](N)[C@@H]2O)C=CC=CC=CC=CCCC=CC=C[C@@](C)(O)[C@H]1O`: the activity, negative = inhibition was 14.1% [at 11.4 µM] (inactive). The same measure, in the same setting: with `c1ccc2c(c1)C(=Nc1ccc(N=C3c4ccccc4-c4ccccc43)cc1)c1ccccc1-2` the figure was -2.68% [at 11.4 µM] (inactive). Turning to `CSc1n[nH]c(-c2sccc2OCc2ccc(C)cc2)n1`, the AC50 is 5.01 µM (active). As to `COCC(=O)N1CCC2(CCCN(c3ncccn3)C2)CC1`, the AC50 entry was “inactive”. Consider `c1cnc(Nc2nc(-c3ccc4ccccc4c3)cs2)nc1`, for which the AC50 result was “inactive”.

Regarding `COc1cccc(-c2noc(Cn3nc(C)c([N+](=O)[O-])c3C)n2)c1`, the AC50 was 4.47 µM (active). As for `COc1cccc(CNCCNC(=O)c2nonc2N)c1`, the AC50 result was “inactive”. `S=C1N[C@H](c2ccccc2)N[C@H](c2ccccc2)S1`: the AC50 is 2 µM (active). Turning to `C#CCN(C)CCCOc1ccc(Cl)cc1Cl`, the AC50 entry was “inactive”.

On to `O=C1Cc2c([nH]c3ccc(Br)cc23)-c2ccccc2N1`, for which the AC50 entry was “inactive”.

On to `O=[N+]([O-])c1ccc(/C=N/n2c(COc3ccccc3)n[nH]c2=S)cc1`, for which the AC50 is 2.82 µM (active). On the same count and under the same terms, next, `Cc1cc(C)cc(C(=O)N(C)[C@H](Cc2ccc(-c3ccccc3)cc2)C(=O)N[C@@H](Cc2c[nH]c3ccccc23)C(=O)O)c1`: “inactive”.

For the compound `C/C(CCN1CCCc2nc(C)c(C)cc21)=N\O[C@@H](C)CN1CCCCc2nc(C)c(C)cc21`, the activity, negative = inhibition is -3.15% [at 11.4 µM] (inactive).

In the case of `Cc1c(C(=O)NN2CCN(C)CC2)cccc1[N+](=O)[O-]`, the AC50 entry was “inactive”.

Regarding `O=C(Cn1cc(C(F)(F)F)ccc1=O)N1CCN(S(=O)(=O)c2ccccc2)CC1`, the AC50 result was “inactive”. In the case of `Cc1ccc(S(=O)(=O)N(Cc2ccccc2)c2ccccc2C(=O)NCc2ccco2)cc1`, the AC50 is 0.0398 µM (active). On to `COC(=O)C(NC(=O)c1ccc(F)cc1)(Nc1ncc(S(=O)(=O)c2ccc([N+](=O)[O-])cc2)s1)C(F)(F)F` (centres undefined), for which the AC50 was 3.55 µM (active). As to `C[C@H]1CN(S(=O)(=O)c2cccc3cnccc23)CCN1`, the AC50 entry is “inactive”.

Turning to `CN(C)CCNc1ccccn1`, the activity, negative = inhibition was 3.16% [at 11.4 µM] (inactive).

As to `Cc1cccc(NC(=S)N(CCc2nc3cc(C)c(C)cc3[nH]2)Cc2cccnc2)c1`, the AC50 was 7.94 µM (active). Turning to `Nc1[nH]nc2nc3ccccc3nc12`, the AC50 was 2 µM (active).

As for `NCC(=O)N[C@H](CO)C(=O)O` (H-Gly-[dS]-OH), the activity, negative = inhibition is 12.1% [at 11.4 µM] (inactive).

Turning to `COCCNC(=O)c1onc(CSc2cccc(Cl)c2)c1C(=O)O`, the AC50 is 3.98 µM (active). As to `N[C@H](C(=O)O)c1cc(O)cc(O)c1`, the AC50 entry was “inactive”. As for `CN(C)c1ncc2nc(-c3ccc(Cl)cc3)c(=O)n(C[C@H]3CCCO3)c2n1`, the AC50 entry was “inactive”. With `NS(=O)(=O)c1nc(S(=O)(=O)O)c2[nH]cnc2n1`, the activity, negative = inhibition is -8.54% [at 11.4 µM] (inactive). Consider `OCCN(CCO)c1ncnc2nc[nH]c12`, for which the activity, negative = inhibition was 5.61% [at 11.4 µM] (inactive). As to `O=C(CSc1c[nH]c2ccccc12)N1CCOCC1`, the AC50 result is “inactive”. The same measure, in the same setting: next, `CN1CCN(C2=Nc3ccccc3Oc3ccc(Cl)cc32)CC1`: “inactive”; `CC(C)CC(C(=O)OCC(=O)Nc1ncc(Cl)cc1Cl)N1C(=O)c2ccccc2C1=O` (centres undefined): 7.08 µM (active). On the same count and under the same terms, next, `N#CCCn1c(=O)cnc2cnc(N3CCOCC3)nc21`: “inactive”. As to `O=c1c(-c2ccc(Cl)cc2)nc2cnc(N3CCOCC3)nc2n1CCc1ccccc1`, the AC50 result is “inactive”.

Consider `CN1Cc2c(C(=O)OC(C)(C)C)ncn2-c2ccsc2C1=O`, for which the AC50 was 5.01 µM (active). Turning to `Cn1c(CCNC(=O)c2ccccc2Cl)n[nH]c1=S`, the AC50 result is “inactive”. With `O=C(Nc1ccccc1)OC[C@H](CN1CCCCC1)OC(=O)Nc1ccccc1`, the AC50 result is “inactive”. For the compound `C=CC[C@@H]1C=C[C@H](ON=C(C)C)[C@H](CO)O1`, the activity, negative = inhibition is 12% [at 11.4 µM] (inactive).

Consider `CC(C)=NO[C@@H](C)c1cn([C@@H]2COC[C@@H]2O)nn1`, for which the activity, negative = inhibition is 11.5% [at 11.4 µM] (inactive).

For the compound `COc1cc(/C=C(\C#N)C(N)=O)cc(CSc2nc3ccccc3s2)c1O`, the AC50 result is “inactive”. In the case of `O=C(NCc1nc2ccccc2[nH]1)[C@H]1C[C@@H]1[C@H](NP(=O)(c1ccccc1)c1ccccc1)c1ccccc1`, the AC50 was 12.6 µM (active). With `O=C(CSCc1cccc(Br)c1)N/N=C/c1ccc2c(c1)OCO2`, the AC50 was 10 µM (active). Turning to `CC12CC(NC(=O)N1c1cccc(C(=O)NCc3ccccc3)c1)c1ccccc1O2` (centres undefined), the AC50 was 3.98 µM (active). In the case of `Fc1ccccc1NC(=S)NCCc1ccccc1`, the AC50 is 7.94 µM (active).

As to `CCOC(=O)CC(Nc1nc(N2CCOCC2)nc(N2CCOCC2)n1)c1ccccc1Cl` (centres undefined), the AC50 is 4.47 µM (active). In the case of `CS(=O)(=O)c1nc(-c2ccccc2)cc(-c2ccccc2)c1C#N`, the AC50 was 0.282 µM (active). `C#CCSc1n[nH]c(-c2ccco2)n1`: the activity, negative = inhibition was 0.366% [at 11.4 µM] (inactive). For `CC(=O)NCCNc1ncnc2ccc(-c3ccc(C(=O)N(C)C)cc3)cc12`, the activity, negative = inhibition is 3.47% [at 2.29 µM] (inactive). Consider `COc1ccc(CCN2C(=O)C(Oc3ccccc3C)C2c2ccc3c(c2)OCO3)cc1OC` (centres undefined), for which the AC50 was 7.94 µM (active). For `CS(=O)(=O)N1CCCC(C(=O)N2CCc3ccccc3C2)C1` (centres undefined), the AC50 result was “inactive”. Still for that read-out and setting: next, `CNCC[C@@H](Oc1ccccc1C)c1ccccc1`: “inactive”.

Consider `O=C(O)c1cc(=O)[nH]c(SCc2ccccc2)n1`, for which the activity, negative = inhibition was -7.95% [at 11.4 µM] (inactive). The same measure, in the same setting: next, `O=C(CSc1nc2ccc([N+](=O)[O-])cc2s1)c1ccc2ccccc2c1`: -5.5% [at 11.4 µM] (inactive). Regarding `CN(C)CC(O)COc1ccc(C(C)(C)c2ccc(OCC(O)CN(C)C)cc2)cc1` (centres undefined), the AC50 result is “inactive”. In the case of `Cc1ccccc1NS(=O)(=O)c1ccc2[nH]cc(C(=O)NCCCN3CCOCC3)c(=O)c2c1`, the AC50 was 12.6 µM (active). On the same count and under the same terms, next, `COc1ccc(C(=O)N2CCC3(CCCN(C(=O)Nc4cccc(F)c4)C3)CC2)cc1`: “inactive”; `CCSc1nnc(-c2ccc(Cl)cc2)c2ccccc12`: 2 µM (active). For the compound `CCCn1nc2cc(C(=O)NCCCCc3ccccc3)ccc2c1OCC`, the AC50 is 12.6 µM (active).

For `OC[C@@H](O)[C@@H](O)[C@@H](O)[C@@H](O)c1nc2ccc(Cl)cc2[nH]1`, the activity, negative = inhibition is -5.01% [at 11.4 µM] (inactive). Regarding `CCc1nc2cc(CC(=O)O)ccc2o1`, the AC50 entry is “inactive”. As to `CO[C@@H]1COC(=O)[C@H]2CCCN2C(=O)[C@@H](C)COC(=O)CCC[C@H]1C`, the activity, negative = inhibition was 1.93% [at 11.4 µM] (inactive).

Regarding `COc1cccc(-c2nc(NC3CCNCC3)c3ccccc3n2)c1`, the activity, negative = inhibition is 11.6% [at 2.29 µM] (inactive). The same measure, in the same setting: with `CCOC(=O)N/N=C1/C[C@@H](O)[C@@H](O)[C@@H]2[C@@H]3C(=O)N(c4cccc(Oc5ccccc5)c4)C(=O)[C@H]3CC[C@H]12` the figure was 7.2% [at 11.4 µM] (inactive).

Regarding `C[N+]1(C)C[C@@H](O)C[C@@H]1C(=O)[O-]`, the AC50 entry is “inactive”. Regarding `NC(=O)C[C@H](NC(=O)Cc1ccc(O)cc1O)C(=O)O`, the AC50 result was “inactive”.

As to `COc1ccc(CNc2ccnc(-c3ccccc3Cl)n2)c(OC)c1`, the activity, negative = inhibition was -11.5% [at 2.29 µM] (inactive). For `OCCNc1nc2ccccc2[nH]1`, the AC50 entry was “inactive”. Turning to `COC(=O)Nc1nc2ccc(Sc3ccccc3)cc2[nH]1`, the AC50 result was “inactive”. The same measure, in the same setting: with `CCCC1C(=O)N(c2ccccc2)C1c1ccccc1` (centres undefined) the figure was 10 µM (active). For `O=C(O)c1ccc(Nc2ccnc3cc(Cl)ccc23)cc1O`, the activity, negative = inhibition was -1.26% [at 11.4 µM] (inactive). Regarding `CC(C)CNc1nc(N)[nH]c(=O)c1NC=O`, the activity, negative = inhibition is -6.56% [at 11.4 µM] (inactive).

As to `COc1ccc(C(=O)N2CC3(CC(c4ccc(Cl)cc4)=NO3)C[C@H]2C(=O)NCC(N)=O)cc1` (some centres undefined), the AC50 entry was “inactive”. On the same count and under the same terms, next, `COc1ccc2nc(NC(=O)C3CCN(S(=O)(=O)c4cccc5nsnc45)CC3)sc2c1`: “inactive”; `COc1ccccc1N1CCN(CCCNc2cc(=O)n(C)c(=O)n2C)CC1`: “inactive and 12.6 µM (active)”. The same measure, in the same setting: next, `CCCNC(=O)OC[C@H]1O[C@@H](CCO/N=C\[C@@H](NS(=O)(=O)c2ccc(C)cc2)[C@H](C)/C=C\CC(=O)OC)C=C[C@@H]1Oc1ccc(OC)cc1`: 3.98 µM (active); `N#Cc1ccc(CN2CC[C@@]3(CCCN(C(=O)c4cc(C(F)(F)F)cc(C(F)(F)F)c4)C3)C2)cc1`: “inactive”. With `Cc1cccc(Nc2ccccc2C(=O)O)c1C`, the AC50 was 7.94 µM (active).

On to `CC(C)NC[C@@H](O)COc1cccc2ccccc12`, for which the AC50 result is “inactive”. For `O=C(NCc1ccco1)c1ccc2c(=O)n(-c3ccccc3)c(=S)[nH]c2c1`, the AC50 result was “inactive”. Turning to `CN(C)CCCNc1c(C(=O)O)cnc2c1cnn2C`, the AC50 result is “inactive”. As to `C[N+](C)(C)c1cc2c(nn1)Nc1ccccc1S2`, the activity, negative = inhibition is -3.44% [at 11.4 µM] (inactive). As to `N=C1CCC[C@@H]1C(=S)SCCC(N)=O`, the activity, negative = inhibition was 17.6% [at 11.4 µM] (inactive). Consider `Cc1ccccc1C(C(=O)NCc1ccccc1)N(Cc1ccco1)C(=O)c1ccccn1` (centres undefined), for which the AC50 was 10 µM (active).

In the case of `CC(C)(C)c1ccc(C(=O)Nc2ccc(NC(=O)c3ccco3)cc2)cc1`, the AC50 was 8.91 µM (active). As to `COCC(=O)N1CCC2(CCCN(C(=O)Nc3cccc(F)c3)C2)CC1`, the AC50 entry was “inactive”. On the same count and under the same terms, next, `COCC(C)NCc1cccc(C)c1` (centres undefined): “inactive”; `C=CC[C@@H]1C=C[C@H](O/N=C2\c3cc(OC)ccc3O[C@H](c3cccc(OC)c3)[C@H]2O)[C@H](CO)O1`: 0.398 µM (active).

Regarding `CC1=CC(=C2C(=O)c3ccccc3C2=O)C=C(C)O1`, the AC50 was 2.51 µM (active).

In the case of `N#Cc1cccc(-c2ccc3ncnc(NC4CCNCC4)c3c2)c1`, the activity, negative = inhibition was 10.5% [at 2.29 µM] (inactive). For `CN(C)CCCN1c2ccc(O)cc2Sc2ccc(Cl)cc21`, the activity, negative = inhibition was -1.91% [at 11.4 µM] (inactive). Consider `CS(=O)(=O)Nc1cccc(-c2ccc3ncnc(Nc4ccccc4)c3c2)c1`, for which the activity, negative = inhibition is -12.6% [at 2.29 µM] (inactive).

Regarding `COc1ccccc1N1CCN(CCN2C(=O)CC3(CCCC3)CC2=O)CC1`, the AC50 entry is “inactive”. `CC(C)C(=O)Nc1ccc(NC(=O)c2cccnc2)cn1`: the AC50 result was “inactive”.
